From ChEMBL document CHEMBL3988442, “University of Dundee, Small-Polar-MMV Screening Library” (2021)
“And” between values parts separate entries of the source, which are not always exact repeats. Identical values can stand only once. Hit rate of the full screen: of about 34,000 compounds, about 290 (0.85%) showed an effect of 50% or more. What follows is part of a selection rich in strong results, with near analogues and random picks from the rest.

System: Plasmodium falciparum
Experiment: Plasmodium falciparum sporozoite viability assay
Assay type: functional, organism-based
Parameters: scale not given: in the data most compounds retested in dose-response had high values

Row | Structure (SMILES) | Percent Effect (10 mM as filed; unlikely as a test dose) | Percent Effect [%]
1 | Cn1nc(CNC(=O)c2ccc(OC(F)(F)F)cc2)c2c1CCOC2 |  | -1.164
2 | Cc1ncc2c(n1)CN(Cc1nnc(-c3occc3C)o1)CC2 | 65.26% and 48.37% and 69.52% | 
3 | O=C(NCCc1ccccc1)N1CCC(C2OCCO2)CC1 | 28.36% and 65.96% | 
4 | CC(=O)c1cnc(N(C)Cc2cnc3ccccc3n2)nc1C | -14.78% and -20.36% | 
5 | CCC(NC(=O)CCNC(=O)c1ccccc1F)c1cc(C)ccn1 (stereo not given) | -6.667% and 1.59% | 
6 | CCOCC1c2c(cnn2C)CCN1C(=O)c1cc(C)on1.O=C(O)C(F)(F)F (stereo not given) |  | 15.94
7 | O=C(C1CCOCC1)N1CC[C@@H](O)[C@@H]1Cc1ccccc1 |  | -0.722
8 | Cc1nn(C)cc1C(=O)N1CCC(C(=O)c2nc3ccccc3s2)CC1 |  | 4.427
9 | CN1CCN(C2CCN(c3ccnc(-c4ccccc4)n3)CC2)C1=O | -12.56% and 9.01% and -14.11% | 
10 | CC(C)NC(=O)c1csc(NC2CC2)n1 |  | -5.904
11 | COCC(=O)N1CCOC(c2ccc(N(C)C)cn2)C1 (stereo not given) |  | -1.133
12 | COc1ccc(CC(=O)N2CCCC2Cn2cc(C)cn2)cc1OC (stereo not given) | 8.878% and 3.897% and 0.6031% | 
13 | CN(Cc1noc(C2CC2)n1)C1CCN(Cc2ccccc2C#N)C1 (stereo not given) |  | 5.942
14 | CC1COCCN1C(=O)COc1cccc(Oc2ccccn2)c1 (stereo not given) | -6.319% and -6.647% and 2.396% | 
15 | COCCNC(=O)Cn1ccc2cccc(OC)c21 | 24.03% and 24.86% | 
16 | CCC(=O)N1CCCC(c2nc(N(C)C)ncc2-c2ccc(F)cc2)C1 (stereo not given) |  | 2.091
17 | CCN1CCCn2c(nc(CNC(=O)c3ccsc3)cc2=O)C1 |  | -13.03
18 | CN(CC(=O)NCc1ccco1)Cc1nc2c(s1)CCCC2 | 18.7% and 19.42% | 
19 | Cn1c(-c2cc3n(n2)CCCN(CC(=O)O)C3)nc2ccccc21 | 91.97% and 88.48% | 
20 | CC(=O)N1CCOC(c2cc(N3CC(O)C3)nc(C)n2)C1 (stereo not given) |  | -19.49
21 | CCOC[C@@H]1CC[C@H]2[C@H](CCN2C(=O)c2cnccn2)O1 |  | -3.07
22 | Cc1cccc(Nc2nccnc2C2CCCN(CC(=O)N(C)C)C2)n1 (stereo not given) |  | 4.997
23 | O=c1cc(N2CCOCC2)cnn1CCc1ccc(F)cc1 | -2.466% and -5.477% | 

Row | Structure (SMILES) | Percent Effect (10 mM as filed; unlikely as a test dose) | Percent Effect [%]
24 | CC(C)(C)CC1CCCN1Cc1nc(-c2ccco2)no1 (stereo not given) | 58.36% and 65.06% | 
25 | CN(C)CCNC(=O)c1sc2ccccc2c1C1CCC(CN)CC1.Cl (stereo not given) |  | 13.87
26 | Cc1ccc(-c2ccc(C3CNCCO3)nc2)cc1.Cl (stereo not given) | 90.92% and 91.35% and 89.87% | 
27 | CCCOc1cccc(OCc2ccon2)c1 |  | -14.79
28 | CCc1n[nH]c(C2CN(C(=O)c3ccnc(C)n3)CCO2)n1 (stereo not given) |  | -2.148
29 | CC(C)NC(=O)C1CCN(c2nc3nc[nH]c(=O)c3s2)CC1 |  | 4.304
30 | Cn1cc(CN2CC[C@H](O)[C@@H]2Cc2ccncc2)cn1 |  | 14.17
31 | CN(Cc1noc(C2CC2)n1)C1CCN(CC(=O)N2CCOCC2)C1 (stereo not given) |  | 4.316
32 | Cc1ccnc(NCCNC(=O)CCNC(=O)c2ccccc2F)c1 | 3.593% and 6.463% | 
33 | O=C(O)C(F)(F)F.O=C(c1ccsc1)N1C[C@@H]2CCN(c3cccnc3)C[C@@H]2C1 |  | 9.933
34 | CCn1ncc2c1CCCC2NCc1ccc2c(c1)CCO2 (stereo not given) | 59.7% and 48.65% and 59.52% | 
35 | Cc1cc(C(=O)N2CC[C@H]3C[C@H](c4ccncn4)O[C@@H]3C2)c(C)[nH]1 |  | -3.163
36 | OCC1CCCCN1c1ccc(-c2nc(-c3ccccc3F)no2)cn1 (stereo not given) | 104% and 108.6% and 106.3% | 
37 | CC(C)c1n[nH]c(C(=O)Nc2ccccn2)c1Br | 107.3% and 96.92% and 105.3% | 
38 | CN1CCN(Cc2cnc3n2CCN(Cc2cccs2)C3)CC1.O=C(O)C(F)(F)F.O=C(O)C(F)(F)F.O=C(O)C(F)(F)F |  | -13.03
39 | COc1ccc(Br)c(C(=O)NCC2CC2)c1 |  | 3.186
40 | Cl.O=S1(=O)CCC(NCCn2cncc2-c2ccc3c(c2)CCCO3)C1 (stereo not given) |  | -8.887
41 | CN(C)C(=O)NCC1CC2(CO1)CN(c1nncs1)C2 (stereo not given) |  | 9.107
42 | Cn1cnc(-c2cc(C(=O)N3CCOCC3)c3ccccn23)c1 |  | -1.371
43 | CC(C)(C)n1ncc2c1CCCC2NCc1cccc2c1OCCO2 (stereo not given) | 39.28% and 33.56% and 65.68% | 
44 | Cl.c1cnc(N2CCCC(NCc3cccc4c3OCCO4)C2)nc1 (stereo not given) |  | -3.04
45 | O=C(O)C(F)(F)F.O=C([C@H]1C[C@H]2OCC[C@H]2N(CCc2ccccc2)C1)N1CCCCO1 |  | -6.171
46 | CC(NC(=O)Nc1ccc(OC2CCCC2)cc1)c1nc[nH]n1 (stereo not given) | 68.07% and 85.04% | 

Row | Structure (SMILES) | Percent Effect (10 mM as filed; unlikely as a test dose) | Percent Effect [%]
47 | COc1cc(CNCc2ccnc(N3CCCCC3)c2)cc(OC)c1 |  | 3.028
48 | CC(=O)N1CCN(Cc2coc(-c3cccc(F)c3)n2)CC1 | -29.73% and -43.84% and -27.15% | 
49 | c1ccc(-c2nccc(N3CCc4c(ncn4C4CC4)C3)n2)cc1 | 47.31% and 54.94% and 44.8% | 
50 | Cc1ccnc(NC(=O)c2ccc(C)o2)c1 | -40.27% and -55.88% | 
51 | Cc1ccc(-c2nnc(CN3CCc4cnc(C)nc4C3)o2)cc1 | 3.206% and -6.075% and -3.091% | 
52 | O=C(CC1CC1)N1Cc2nccn2CC(Cn2ncccc2=O)C1 (stereo not given) |  | 1.18
53 | c1ccc2sc(CN3CCCC3c3noc(C4CC4)n3)nc2c1 (stereo not given) | 57.55% and 55.22% and 51.03% | 
54 | Cc1ccccc1C(C(=O)O)N(C)CC1CCOCC1 (stereo not given) |  | -26.36
55 | O=C(c1cc(Cl)c[nH]1)N(CCCO)Cc1cccnc1 |  | -9.649
56 | Cc1noc(NC(=O)c2ccc(OC(F)(F)F)cc2)n1 |  | -13.94
57 | Cc1csc2c(N3CCC(NCCCC4CCOC4)CC3)ncnc12 (stereo not given) |  | 2.368
58 | Cc1cc(C)n(CC2CN(Cc3nc4ccccc4s3)CCO2)n1 (stereo not given) | 66.96% and 52.93% and 45.91% | 
59 | CC(C)OCCCN(Cc1ccncc1)Cc1cc(F)cc(F)c1.Cl |  | 11.64
60 | NC(=O)Cn1cc(NC(=O)N2CCCC(O)C2)cn1 (stereo not given) |  | 9.794
61 | Cc1ccc2c(c1)C(=O)NCC1(CCN(C(=O)c3cc(C)no3)CC1)O2 |  | 21.42
62 | Cc1csc(NC(=O)c2cnc(C3CCCN3)cn2)n1.Cl (stereo not given) | 76.82% and 93.2% and 90.06% | 
63 | CC(NC(=O)c1cc(N2CCNC2=O)ccc1F)c1ccc(F)cc1 (stereo not given) | -9.982% and -2.184% | 
64 | O[C@H]1CN(Cc2c[nH]nc2-c2ccccc2)CC[C@@]12CCCO2 |  | 16.42
65 | CCC1=N[C@@]2(CC[C@@H]3CN(Cc4ccc(Cl)cc4)C[C@@H]32)C(=O)N1C.O=C(O)C(F)(F)F |  | -5.486
66 | c1cncc(-c2noc(CN3CCc4cncnc4C3)n2)c1 |  | 1.959
67 | COC1COC2(CCN(CC3CCOCC3)CC2)C1.O=C(O)C(F)(F)F (stereo not given) |  | 2.7
68 | O=C(O)CCCNC(=O)N1CCc2c([nH]c3ccc(Cl)cc23)C1 | 31.15% and 28.91% | 
69 | Cn1cnc2c1CCN(Cc1nc(-c3ccco3)no1)C2 | 12.07% and 12.49% | 

Row | Structure (SMILES) | Percent Effect (10 mM as filed; unlikely as a test dose) | Percent Effect [%]
70 | COCCn1ccc2c(NC(=O)c3n[nH]c4c3CCC4)cccc21 | -3.571% and -16.58% and -12.91% | 
71 | O=C(c1[nH]nc(C2CC2)c1Cl)N1CCCC1 | -32.9% and -32.97% | 
72 | OC1CCN(c2ccccc2NCc2nc(-c3cccs3)no2)CC1 | 22.91% and 47.25% and 30.27% | 
73 | CCn1c(C)nc2cc(NC(=O)CC3CCCCO3)ccc21 (stereo not given) | 43.93% and 40.46% and 65.03% | 
74 | COc1ccnc(N2CCN(CC(=O)N3CCOC(C)C3)CC2)n1 (stereo not given) |  | -0.9874
75 | Cc1n[nH]c(C)c1CC(=O)NCc1ccccc1Cl |  | -5.904
76 | c1ccc(-c2ccc(CN3CCOC(Cn4cncn4)C3)cc2)cc1 (stereo not given) |  | -3.122
77 | Cl.Clc1ccccc1CN1CCc2nc(C3CCCNC3)ncc2C1 (stereo not given) |  | 2.109
78 | CNc1cncc(C2CCCN2C(=O)c2ccc3c(c2)CCC3)n1 (stereo not given) |  | 5.523
79 | CCc1n[nH]c(C(=O)NCCn2ccnc2C)c1C | -3953% and -3827% | 
80 | Fc1cnc(N2C[C@@H]3C[C@@H](c4nc(C5CC5)cs4)O[C@@H]3C2)nc1.O=C(O)C(F)(F)F |  | -20.62
81 | Cc1nc(CN2CCC2(CCCc2ccccn2)C(=O)N(C)C)co1 (stereo not given) |  | 12.32
82 | CSc1ccc(-c2nc(CN3CCC(NC(C)=O)CC3)c(C)o2)cc1 | 0.03712% and -0.9585% and 6.229% | 
83 | Cc1occc1C(=O)N1CCCN(Cc2nccn2C(C)C)CC1 |  | 16.64
84 | O=C1NCC2=C1C(c1ccc(O)cc1)Nc1ccccc1N2 (stereo not given) |  | -23.23
85 | c1ccc(Cc2noc(CN3CCc4c(ncn4C4CC4)C3)n2)cc1 | -14.98% and -2.391% and 8.348% | 
86 | CN1CCN(Cc2cn3c(n2)CN(C2CCOCC2)CC3)CC1.O=C(O)C(F)(F)F.O=C(O)C(F)(F)F.O=C(O)C(F)(F)F |  | 10.57
87 | Cc1nccc(N2CCCC(C)(C(=O)NC3CCCC3)C2)n1 (stereo not given) |  | 2.213
88 | CCn1cnnc1CNC(=O)N1CCC(CN2CCCCCC2)CC1 |  | 4.778
89 | CCCNC(=O)Cn1nc(C(C)C)c2cnn(C(C)(C)C)c2c1=O |  | -2.007
90 | O=C(NCc1ccc2c(c1)OCO2)[C@H]1C=CCN1c1ncccn1 |  | -8.12
